RecA intein inh: Mtb RecA intein splicing inhibition | P9WHJ3 | cell-free RecA intein splicing, fluorescence | inhibition, % (test concentration not listed) | 290,000 compounds, 0.75% hits | AID 2221; in the data active = inhibition above about 30%
Rv3671c protease: inhibitors of M. tuberculosis serine protease Rv3671c; inhibition, % at 5.96 µM; P9WHR9; 320,000 compounds, 0.048% hits; AID 2606; in the data active = inhibition above about 38%;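 note: extracellular domain of Rv3671c used as enzyme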
Mtb FBA inh: Mtb fructose-bisphosphate aldolase inhibition; inhibition, % at 1 µM; AID 588726; 360,000 compounds, 2.3% hits; purified M. tuberculosis FBA, fluorescence read-out
GDH-TPI counter-1: GDH-TPI coupled enzyme inhibition counter-screen. inhibition, % at 4.8 µM. 360,000 compounds, 1.2% hits. GDH-TPI coupled enzyme counterscreen, NADH absorbance; in the data active = inhibition above about 30%
Mtb UGM inh: Mtb UDP-galactopyranose mutase inhibition. inhibition, % at 10 µM. AID 504406. P9WIQ1. 320,000 compounds, 0.06% hits. purified UGM, fluorescence polarization probe displacement; in the data active = inhibition above about 10%, passing the limit was not always enough
Target sequence (P9WIQ1 whole entry, looked up): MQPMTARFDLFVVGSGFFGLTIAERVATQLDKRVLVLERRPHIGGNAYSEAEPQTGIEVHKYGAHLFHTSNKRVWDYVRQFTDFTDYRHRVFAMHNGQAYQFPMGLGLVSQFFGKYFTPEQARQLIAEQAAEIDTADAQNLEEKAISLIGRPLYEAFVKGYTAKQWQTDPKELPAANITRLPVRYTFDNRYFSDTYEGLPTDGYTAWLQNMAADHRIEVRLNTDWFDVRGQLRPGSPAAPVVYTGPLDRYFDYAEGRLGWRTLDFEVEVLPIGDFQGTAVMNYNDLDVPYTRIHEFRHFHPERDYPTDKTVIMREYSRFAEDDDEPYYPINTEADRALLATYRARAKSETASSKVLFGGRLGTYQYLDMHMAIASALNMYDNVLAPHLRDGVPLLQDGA
Vc quorum ag: inducers of Vibrio cholerae quorum light production without autoinducers | V. cholerae BH1578 lux reporter, luminescence, 6 h | AID 588436 | activation, % at 18.7 µM | 350,000 compounds, 0.16% hits; in the data active = activation mostly above about 9.7%, no sharp cut-off
Mtb FBA inh conf: Mtb FBA inhibition, confirmed | shares compounds with Mtb FBA inh | purified M. tuberculosis FBA, fluorescence read-out | inhibition, % at 1 µM | 5,600 compounds, 78% hits | AID 651616
GDH-TPI counter-2: counter-screen for M. tuberculosis FBA inhibitors: GDH-TPI coupled enzyme inhibition; shares compounds with Mtb FBA inh; GDH-TPI coupled enzyme counterscreen, fluorescence; inhibition, % at 1 µM; 5,600 compounds, 81% hits; AID 652141; in the data active = inhibition above about 10%
Hits are given with their value. Shown are actives, neighbours in structure and some others; about 4.1% of the full set was active somewhere. Cut-off read from the data, not from the text of the source, unless noted: active = inhibition above about 27%; inactive = the rest.

Results for COCC1CCN(C(=O)C2CCC(=O)N(Cc3cccc(F)c3)C2)CC1 (stereo unspecified) ?
RecA intein inh: inactive; Rv3671c protease: inactive; Mtb FBA inh: inactive; GDH-TPI counter-1: inactive; Mtb UGM inh: inactive; Vc quorum ag: inactive

Results for O=C(NCCc1ccccc1)c1ccc(NC(=O)C2CCCCC2)cc1 ?
Mtb FBA inh: inactive; GDH-TPI counter-1: inactive; Vc quorum ag: inactive

What do the screens show for `CCN(CC(=O)Nc1c(F)cccc1F)C(=O)COc1ccc2c(C)cc(=O)oc2c1`?
Rv3671c protease: inactive; Mtb FBA inh: 30; GDH-TPI counter-1: inactive; Mtb UGM inh: inactive; Vc quorum ag: inactive; Mtb FBA inh conf: 123; GDH-TPI counter-2: 109

How did COCCCNc1nc(SCc2ccccc2)nc2sc3c(c12)CCC3 do in these assays?
RecA intein inh: inactive; Rv3671c protease: inactive; Mtb FBA inh: 33.8; GDH-TPI counter-1: inactive; Mtb UGM inh: inactive; Vc quorum ag: inactive; Mtb FBA inh conf: 96.9; GDH-TPI counter-2: 77.7

What do the screens show for `CC(C)c1ccc(-c2csc3ncnc(N4CCN(C)CC4)c23)cc1`?
RecA intein inh: inactive; Rv3671c protease: inactive; Mtb FBA inh: inactive; GDH-TPI counter-1: inactive; Mtb UGM inh: inactive; Vc quorum ag: inactive

How did O=C(Nc1ccc(-c2nc3ccccc3c(=O)o2)cc1)c1ccco1 do in these assays?
RecA intein inh: inactive; Rv3671c protease: inactive; Mtb FBA inh: inactive; GDH-TPI counter-1: inactive; Mtb UGM inh: inactive; Vc quorum ag: inactive

Results for CSCCC(NC(=O)c1ccccc1)C(=O)O (stereo unspecified) ?
RecA intein inh: inactive; Rv3671c protease: inactive; Mtb FBA inh: 42.3; GDH-TPI counter-1: inactive; Mtb UGM inh: inactive; Vc quorum ag: inactive; GDH-TPI counter-2: active

Results for O=C(O)c1cc(S(=O)(=O)Nc2ccc3cn[nH]c3c2)ccc1Cl ?
Rv3671c protease: inactive; Mtb FBA inh: inactive; GDH-TPI counter-1: inactive; Mtb UGM inh: inactive; Vc quorum ag: inactive

What do the screens show for `CC1(C(=O)NCCc2ccccc2)Cc2c(-c3ccc4c(c3)OCO4)ccnc2O1` (stereo unspecified)?
Mtb FBA inh: 46; GDH-TPI counter-1: inactive; Vc quorum ag: inactive; Mtb FBA inh conf: 59; GDH-TPI counter-2: 41

What do the screens show for `Cc1cc(F)ccc1-c1cc(C(=O)NC(C)C)[nH]n1`?
Mtb FBA inh: inactive; GDH-TPI counter-1: inactive; Vc quorum ag: inactive

Results for CN(C)CCN(Cc1cc2cc3c(cc2nc1Cl)OCO3)C(=O)c1ccco1 ?
RecA intein inh: inactive; Rv3671c protease: inactive; Mtb FBA inh: inactive; GDH-TPI counter-1: inactive; Mtb UGM inh: inactive; Vc quorum ag: inactive

What do the screens show for `O=C(O)c1ccc(Cl)c(NC(=O)C2CCN(S(=O)(=O)c3ccc4c(c3)OCCO4)CC2)c1`?
Mtb FBA inh: inactive; GDH-TPI counter-1: inactive; Vc quorum ag: inactive

Results for COCCNc1nnc(SC(C)C(=O)Nc2ccc(-c3nc4ccc(C)cc4s3)cc2)s1 (stereo unspecified) ?
RecA intein inh: inactive; Rv3671c protease: inactive; Mtb FBA inh: 40; GDH-TPI counter-1: inactive; Mtb UGM inh: inactive; Vc quorum ag: inactive; Mtb FBA inh conf: active; GDH-TPI counter-2: active

What do the screens show for `Cc1cccc(S(=O)(=O)c2c(N)n(-c3ccccc3)c3nc4ccccc4nc23)c1`?
RecA intein inh: inactive; Rv3671c protease: inactive; Mtb FBA inh: 74; GDH-TPI counter-1: inactive; Mtb UGM inh: inactive; Vc quorum ag: inactive; Mtb FBA inh conf: 63; GDH-TPI counter-2: 50

Results for CCc1cc[n+](C2=C([O-])c3ccccc3C(=O)/C2=N\S(=O)(=O)c2cccs2)cc1 ?
RecA intein inh: inactive; Rv3671c protease: inactive; Mtb FBA inh: inactive; GDH-TPI counter-1: inactive; Mtb UGM inh: inactive; Vc quorum ag: inactive

How did CCN(CC)S(=O)(=O)c1ccc(-c2cn3ccccc3n2)cc1 do in these assays?
Mtb FBA inh: 86; GDH-TPI counter-1: inactive; Vc quorum ag: inactive; Mtb FBA inh conf: 158; GDH-TPI counter-2: 113

High-throughput results: PubChem, several laboratories
